According to paper PMC11006913:
Residue numbers refer to the chain shown, from its start.

Columns and labels:
Test in all cases: PBM; 200 nM protein, PBS
Details in all cases: dsDNA, one strand shown
HOXB4 [1] = biological target: HOXB4 (Homo sapiens, UniProt P17483 148-234)
VENTX [2] = biological target: T1, VENTX (Homo sapiens, UniProt O95231 78-163, R121Q)
T1 sequence: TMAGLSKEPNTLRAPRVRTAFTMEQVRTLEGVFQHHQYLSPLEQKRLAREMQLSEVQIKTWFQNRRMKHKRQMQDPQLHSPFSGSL

HOXA4 [3] = biological target: HOXA4 (Homo sapiens, UniProt Q00056 201-287, W262R)
ALX4 = ALX4 (Homo sapiens, UniProt Q9H161 200-286)
PRRX1 [4] = biological target: PRRX1 (Homo sapiens, UniProt P54821 80-166, F113S)
VENTX [5] = biological target: T2, VENTX (Homo sapiens, UniProt O95231 78-163, Y115F)
T2 sequence: T1 sequence with Y38F, Q44R

HOXB6 [6] = biological target: HOXB6 (Homo sapiens, UniProt P17509 132-218, K202E)
HOXA2 [7] = biological target: HOXA2 (Homo sapiens, UniProt O43364 129-215, R185T)
HOXA4 [8] = biological target: HOXA4 (Homo sapiens, UniProt Q00056 201-287, R217L)
HOXB4 [9] = biological target: HOXB4 (Homo sapiens, UniProt P17483 148-234, V174I)
PAX4 = biological target: T3, PAX4 (Homo sapiens, UniProt O43316 9-242, R200Q)
T3 sequence: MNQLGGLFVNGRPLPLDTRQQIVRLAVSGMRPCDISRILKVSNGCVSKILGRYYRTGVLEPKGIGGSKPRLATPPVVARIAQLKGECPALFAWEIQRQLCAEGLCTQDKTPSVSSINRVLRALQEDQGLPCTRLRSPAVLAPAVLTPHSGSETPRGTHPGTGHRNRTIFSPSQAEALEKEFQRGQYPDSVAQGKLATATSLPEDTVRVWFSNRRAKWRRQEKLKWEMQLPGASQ

HOXA2 [10] = biological target: HOXA2 (Homo sapiens, UniProt O43364 129-215, R185K)
HOXA4 [11] = biological target: HOXA4 (Homo sapiens, UniProt Q00056 201-287)
MSX2 [12] = biological target: MSX2 (Homo sapiens, UniProt P35548 130-214)
MSX2 [13] = biological target: MSX2 (Homo sapiens, UniProt P35548 130-214, F161Y)
VAX1 [14] = biological target: VAX1 (Homo sapiens, UniProt Q5SQQ9 86-172, T142I)
HOXA4 [15] = biological target: HOXA4 (Homo sapiens, UniProt Q00056 201-287, W262F)
PRRX1 [16] = biological target: PRRX1 (Homo sapiens, UniProt P54821 80-166)
VAX1 [17] = biological target: VAX1 (Homo sapiens, UniProt Q5SQQ9 86-172, K157R)
HOXB6 [18] = biological target: HOXB6 (Homo sapiens, UniProt P17509 132-218)
Chain of HOXB6 (Homo sapiens, UniProt P17509 132-218) (P17509 132-218): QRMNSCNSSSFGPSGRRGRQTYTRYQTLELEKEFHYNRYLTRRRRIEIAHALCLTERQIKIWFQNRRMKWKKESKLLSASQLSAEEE

Chain of HOXA2 (Homo sapiens, UniProt O43364 129-215, R185K) (O43364 129-215 R185K): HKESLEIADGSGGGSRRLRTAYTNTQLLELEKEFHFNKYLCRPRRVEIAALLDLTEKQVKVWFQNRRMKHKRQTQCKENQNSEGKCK
Chain of ALX4 (Q9H161 200-286): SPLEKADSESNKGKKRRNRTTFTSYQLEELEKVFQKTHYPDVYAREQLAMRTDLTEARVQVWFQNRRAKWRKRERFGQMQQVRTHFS
Chain of HOXA2 (Homo sapiens, UniProt O43364 129-215, R185T) (O43364 129-215 R185T): as the sequence (O43364 129-215 R185K) above, with K57T counted along it
Chain of MSX2 (Homo sapiens, UniProt P35548 130-214, F161Y) (P35548 130-214 F161Y): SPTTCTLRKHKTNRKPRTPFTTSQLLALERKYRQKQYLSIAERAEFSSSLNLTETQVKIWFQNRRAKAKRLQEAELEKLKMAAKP
Chain of HOXA4 (Homo sapiens, UniProt Q00056 201-287, W262R) (Q00056 201-287 W262R): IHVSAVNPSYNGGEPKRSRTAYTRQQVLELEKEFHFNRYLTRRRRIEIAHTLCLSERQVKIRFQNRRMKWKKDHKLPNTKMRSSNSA
Chain of HOXB4 (Homo sapiens, UniProt P17483 148-234, V174I) (P17483 148-234 V174I): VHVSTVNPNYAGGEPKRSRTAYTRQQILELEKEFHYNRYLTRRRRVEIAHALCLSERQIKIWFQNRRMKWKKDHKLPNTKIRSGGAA
Chain of HOXA4 (Homo sapiens, UniProt Q00056 201-287, W262F) (Q00056 201-287 W262F): as the sequence (Q00056 201-287 W262R) above, with R62F counted along it
Chain of MSX2 (Homo sapiens, UniProt P35548 130-214) (P35548 130-214): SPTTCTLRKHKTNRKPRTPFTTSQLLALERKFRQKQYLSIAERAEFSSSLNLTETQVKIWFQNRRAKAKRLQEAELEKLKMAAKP
Chain of VAX1 (Homo sapiens, UniProt Q5SQQ9 86-172, K157R) (Q5SQQ9 86-172 K157R): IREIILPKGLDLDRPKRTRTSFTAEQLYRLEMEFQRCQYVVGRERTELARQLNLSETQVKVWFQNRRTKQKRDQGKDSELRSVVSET
Chain of HOXA4 (Homo sapiens, UniProt Q00056 201-287) (Q00056 201-287): as the sequence (Q00056 201-287 W262R) above, with R62W counted along it
Chain of VAX1 (Homo sapiens, UniProt Q5SQQ9 86-172, T142I) (Q5SQQ9 86-172 T142I): as the sequence (Q5SQQ9 86-172 K157R) above, with T57I, R72K counted along it
Chain of PRRX1 (Homo sapiens, UniProt P54821 80-166, F113S) (P54821 80-166 F113S): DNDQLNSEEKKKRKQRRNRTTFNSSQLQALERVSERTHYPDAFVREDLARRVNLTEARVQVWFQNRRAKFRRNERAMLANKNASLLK
Chain of HOXB6 (Homo sapiens, UniProt P17509 132-218, K202E) (P17509 132-218 K202E): as the sequence (P17509 132-218) above, with K71E counted along it
Chain of HOXA4 (Homo sapiens, UniProt Q00056 201-287, R217L) (Q00056 201-287 R217L): as the sequence (Q00056 201-287 W262R) above, with R17L, R62W counted along it
Chain of PRRX1 (Homo sapiens, UniProt P54821 80-166) (P54821 80-166): as the sequence (P54821 80-166 F113S) above, with S34F counted along it
Chain of HOXB4 (Homo sapiens, UniProt P17483 148-234) (P17483 148-234): as the sequence (P17483 148-234 V174I) above, with I27V counted along it

| Sequence | binding signal (HOXB4 [1]) | binding signal (VENTX [2]) | binding signal (HOXA4 [3]) | binding signal (ALX4) | binding signal (PRRX1 [4]) | binding signal (VENTX [5]) | binding signal (HOXB6 [6]) | binding signal (HOXA2 [7]) | binding signal (HOXA4 [8]) | binding signal (HOXB4 [9]) | binding signal (PAX4) | binding signal (HOXA2 [10]) | binding signal (HOXA4 [11]) | binding signal (MSX2 [12]) | binding signal (MSX2 [13]) | binding signal (VAX1 [14]) | binding signal (HOXA4 [15]) | binding signal (PRRX1 [16]) | binding signal (VAX1 [17]) | binding signal (HOXB6 [18]) |
| --- | --- | --- | --- | --- | --- | --- | --- | --- | --- | --- | --- | --- | --- | --- | --- | --- | --- | --- | --- | --- |
| ATAATTAC | 13.5 upbm affinity estimate (log intensity, higher = more binding, comparable within an allelic series) | 12.1 upbm affinity estimate (log intensity, higher = more binding, comparable within an allelic series) | 10.9 upbm affinity estimate (log intensity, higher = more binding, comparable within an allelic series) | 14 upbm affinity estimate (log intensity, higher = more binding, comparable within an allelic series) | 11.6 upbm affinity estimate (log intensity, higher = more binding, comparable within an allelic series) | 12 upbm affinity estimate (log intensity, higher = more binding, comparable within an allelic series) | 10.2 upbm affinity estimate (log intensity, higher = more binding, comparable within an allelic series) | 13.7 upbm affinity estimate (log intensity, higher = more binding, comparable within an allelic series) | 12.8 upbm affinity estimate (log intensity, higher = more binding, comparable within an allelic series) | 14.2 upbm affinity estimate (log intensity, higher = more binding, comparable within an allelic series) | 12.3 upbm affinity estimate (log intensity, higher = more binding, comparable within an allelic series) | 13.9 upbm affinity estimate (log intensity, higher = more binding, comparable within an allelic series) | 14.2 upbm affinity estimate (log intensity, higher = more binding, comparable within an allelic series) | 14 upbm affinity estimate (log intensity, higher = more binding, comparable within an allelic series) | 13.7 upbm affinity estimate (log intensity, higher = more binding, comparable within an allelic series) | 13.4 upbm affinity estimate (log intensity, higher = more binding, comparable within an allelic series) | 12.2 upbm affinity estimate (log intensity, higher = more binding, comparable within an allelic series) | 13.5 upbm affinity estimate (log intensity, higher = more binding, comparable within an allelic series) | 13.5 upbm affinity estimate (log intensity, higher = more binding, comparable within an allelic series) | 12.6 upbm affinity estimate (log intensity, higher = more binding, comparable within an allelic series) |
| ATAATTAA | 13.6 upbm affinity estimate (log intensity, higher = more binding, comparable within an allelic series) | 12.1 upbm affinity estimate (log intensity, higher = more binding, comparable within an allelic series) | 10.9 upbm affinity estimate (log intensity, higher = more binding, comparable within an allelic series) | 14.5 upbm affinity estimate (log intensity, higher = more binding, comparable within an allelic series) | 12 upbm affinity estimate (log intensity, higher = more binding, comparable within an allelic series) | 12 upbm affinity estimate (log intensity, higher = more binding, comparable within an allelic series) | 10.3 upbm affinity estimate (log intensity, higher = more binding, comparable within an allelic series) | 13.6 upbm affinity estimate (log intensity, higher = more binding, comparable within an allelic series) | 13 upbm affinity estimate (log intensity, higher = more binding, comparable within an allelic series) | 14.4 upbm affinity estimate (log intensity, higher = more binding, comparable within an allelic series) | 12.3 upbm affinity estimate (log intensity, higher = more binding, comparable within an allelic series) | 13.7 upbm affinity estimate (log intensity, higher = more binding, comparable within an allelic series) | 14.3 upbm affinity estimate (log intensity, higher = more binding, comparable within an allelic series) | 13.9 upbm affinity estimate (log intensity, higher = more binding, comparable within an allelic series) | 13.5 upbm affinity estimate (log intensity, higher = more binding, comparable within an allelic series) | 13.7 upbm affinity estimate (log intensity, higher = more binding, comparable within an allelic series) | 12.6 upbm affinity estimate (log intensity, higher = more binding, comparable within an allelic series) | 13.7 upbm affinity estimate (log intensity, higher = more binding, comparable within an allelic series) | 13.5 upbm affinity estimate (log intensity, higher = more binding, comparable within an allelic series) | 12.4 upbm affinity estimate (log intensity, higher = more binding, comparable within an allelic series) |
| AATTAATA | 13.2 upbm affinity estimate (log intensity, higher = more binding, comparable within an allelic series) | 11.9 upbm affinity estimate (log intensity, higher = more binding, comparable within an allelic series) | 10.8 upbm affinity estimate (log intensity, higher = more binding, comparable within an allelic series) | 14 upbm affinity estimate (log intensity, higher = more binding, comparable within an allelic series) | 11.4 upbm affinity estimate (log intensity, higher = more binding, comparable within an allelic series) | 11.6 upbm affinity estimate (log intensity, higher = more binding, comparable within an allelic series) | 10.2 upbm affinity estimate (log intensity, higher = more binding, comparable within an allelic series) | 12.6 upbm affinity estimate (log intensity, higher = more binding, comparable within an allelic series) | 12.3 upbm affinity estimate (log intensity, higher = more binding, comparable within an allelic series) | 13.9 upbm affinity estimate (log intensity, higher = more binding, comparable within an allelic series) | 12.3 upbm affinity estimate (log intensity, higher = more binding, comparable within an allelic series) | 13.1 upbm affinity estimate (log intensity, higher = more binding, comparable within an allelic series) | 13.8 upbm affinity estimate (log intensity, higher = more binding, comparable within an allelic series) | 13.5 upbm affinity estimate (log intensity, higher = more binding, comparable within an allelic series) | 13.2 upbm affinity estimate (log intensity, higher = more binding, comparable within an allelic series) | 12.8 upbm affinity estimate (log intensity, higher = more binding, comparable within an allelic series) | 11.8 upbm affinity estimate (log intensity, higher = more binding, comparable within an allelic series) | 13.4 upbm affinity estimate (log intensity, higher = more binding, comparable within an allelic series) | 12.5 upbm affinity estimate (log intensity, higher = more binding, comparable within an allelic series) | 12.1 upbm affinity estimate (log intensity, higher = more binding, comparable within an allelic series) |
| GCAATTAA | 13.2 upbm affinity estimate (log intensity, higher = more binding, comparable within an allelic series) | 12.2 upbm affinity estimate (log intensity, higher = more binding, comparable within an allelic series) | 10.6 upbm affinity estimate (log intensity, higher = more binding, comparable within an allelic series) | 13.8 upbm affinity estimate (log intensity, higher = more binding, comparable within an allelic series) | 11.1 upbm affinity estimate (log intensity, higher = more binding, comparable within an allelic series) | 11.9 upbm affinity estimate (log intensity, higher = more binding, comparable within an allelic series) | 10.1 upbm affinity estimate (log intensity, higher = more binding, comparable within an allelic series) | 13.2 upbm affinity estimate (log intensity, higher = more binding, comparable within an allelic series) | 12.4 upbm affinity estimate (log intensity, higher = more binding, comparable within an allelic series) | 13.9 upbm affinity estimate (log intensity, higher = more binding, comparable within an allelic series) | 12 upbm affinity estimate (log intensity, higher = more binding, comparable within an allelic series) | 13.4 upbm affinity estimate (log intensity, higher = more binding, comparable within an allelic series) | 13.9 upbm affinity estimate (log intensity, higher = more binding, comparable within an allelic series) | 14.1 upbm affinity estimate (log intensity, higher = more binding, comparable within an allelic series) | 13.7 upbm affinity estimate (log intensity, higher = more binding, comparable within an allelic series) | 13.2 upbm affinity estimate (log intensity, higher = more binding, comparable within an allelic series) | 11.8 upbm affinity estimate (log intensity, higher = more binding, comparable within an allelic series) | 13.2 upbm affinity estimate (log intensity, higher = more binding, comparable within an allelic series) | 12.9 upbm affinity estimate (log intensity, higher = more binding, comparable within an allelic series) | 12.7 upbm affinity estimate (log intensity, higher = more binding, comparable within an allelic series) |
